# Results filed as inconclusive are left out. Where a structure was tested more than once in an assay, its records may differ in their call. Active and inactive are the calls of the source. Calls follow the shape of the dose curve; as a rule, active = well fitted cell-killing curve with a large enough effect in the repeat runs; inconclusive = weak or mixed curves, or effect the other way; inactive = flat fitted curve, though single readings scatter.
# Assay: Human pregnane X receptor (PXR) small molecule agonists, qHTS cell viability counter screen (AID 1346977); also: nearly all actives have a fitted effect of over 50% in size
# Details: PXR-Luc HepG2 viability, CellTiter-Fluor, 24 h; series mostly up to 92.4 µM; activity change, negative = cytotoxicity: at the top concentration
# Description: U.S. Tox21 Program National Center for Advancing Translational Sciences [NCATS] NIH Chemical Genomics Center [NCGC] U.S. Environmental Protection Agency [EPA] National Institutes of Environmental Health Sciences [NIEHS] National Toxicology Program [NTP] U.S. Food and Drug Administration [FDA] Tox21 Assay Overview: The human pregnane X receptor (hPXR) regulates the expression of several drug metabolizing enzymes and induction of these proteins is a major mechanism for developing drug resistance in cancer. One such key enzyme catalyzing the drug metabolism is cytochrome P450 3A4 (CYP3A4). Changes in CYP3A4 expression affect drug metabolism, thereby reducing the therapeutic efficacy and altering toxicological response to a drug and which finally causes adverse drug interaction. To screen Tox21 libraries for compounds that activate hPXR-mediated CYP3A4 gene expression, PXR-Luc HepG2 cells were used. Also cytotoxicity of the compounds was tested in parallel by measuring the cell viability using CellTiter-Fluor assay system in the same wells.
# Tox21 Assay Protocol Summary: PXR-Luc HepG2 cells were dispensed at 2,000 per well in 5uL of assay medium containing 5% charcoal-stripped FBS into white solid bottom 1536-well plates (Corning Life Sciences, Corning, NY) using a Multidrop Combi (Thermo Scientific, Waltham, MA) dispenser. The assay plates were incubated at 37 C and 5% CO2 for 5hr, and then 23nL of compounds dissolved in DMSO and positive control were transferred using a Pintool station (Wako, San Diego, CA). The assay plates were incubated at 37C and 5% CO2 for 24hr. For cytotoxicity read, after 23hr incubation at 37C, 1uL CellTiter-Fluor reagent (Promega Corporation, Madison, WI) was added to each well of the assay plates using Flying Reagent Dispenser (FRD, Aurora Discovery, San Diego, CA). After 1hr incubation at 37C and 5% CO2, the fluorescence signal was quantified using a ViewLux plate reader (PerkinElmer, Shelton, CT).
# % is scaled to controls: 0 for no effect and ±100 for the full control effect; potency is read from the fitted curve at half-maximal effect.
SMILES,"activity change, negative = cytotoxicity",Potency
CC(=O)c1ccccc1O,-1.86% (inactive),
CCOC(=O)c1cccc(N)c1,15.1% [at 42.5 µM] (inactive),
c1ccc([C@H]2CN3CCSC3=N2)cc1,14.3% [at 42.5 µM] (inactive),
COC(=O)C1=C(C)NC(C)=C(C(=O)OC)C1c1ccccc1[N+](=O)[O-],,48.6 µM (active) and inactive
CC(C)CNCC(C)C,-0.478% (inactive),
CC(=O)OCC(=O)[C@@]1(O)CC[C@H]2[C@@H]3CCC4=CC(=O)CC[C@]4(C)[C@H]3C(=O)C[C@@]21C,1.71% [at 42.5 µM] (inactive),
CC(C)(O)C(=O)c1ccccc1,-0.351% (inactive),
Cc1ccc(=O)n(-c2ccccc2)c1,15.1% [at 42.5 µM] (inactive),
O=C(O)CN(CCOCCOCCN(CC(=O)O)CC(=O)O)CC(=O)O,6.91% [at 0.349 µM] (inactive),
CO[Si](CCCOCC1CO1)(OC)OC (stereo not given),,inactive
N=c1nc(N2CCCCC2)cc(N)n1O,8.34% [at 42.5 µM] (inactive),
COC(=O)CCSCCC(=O)OC,7.17% (inactive),
CCCCCCCCS(=O)(=O)Cl,10.7% (inactive),
CC(C)NC(=O)NC(C)C,3.55% (inactive),
Cc1nc2c([nH]1)c(=O)n(C)c(=O)n2Cc1ccco1,11.8% [at 42.5 µM] (inactive),
Cc1[nH]c(=O)c(C#N)cc1-c1ccc2nccn2c1,9.93% [at 42.5 µM] (inactive),
CCn1ccnc1CC1COc2ccccc2O1 (stereo not given),13.8% [at 42.5 µM] (inactive),
NCCc1cnc[nH]1,3.41% [at 42.5 µM] (inactive),
NS(=O)(=O)c1cc2c(cc1Cl)NC(C1CC3C=CC1C3)NS2(=O)=O (stereo not given),18.6% [at 42.5 µM] (inactive),
OCCCC1CCCCC1,23.1% (inactive),

SMILES,"activity change, negative = cytotoxicity",Potency
CC(NC(CCc1ccccc1)C(=O)O)C(=O)N1C(=O)N(C)CC1C(=O)O (stereo not given),5.77% [at 42.5 µM] (inactive),
CS(=O)(=O)O,8.48% (inactive),
C[C@@H]1CCN(C(=O)[C@H](CCCN=C(N)N)NS(=O)(=O)c2cccc3c2NC[C@H](C)C3)[C@@H](C(=O)O)C1,12.6% [at 42.5 µM] (inactive),
C=CCOCC(CC)(CO)COCC=C,14.8% (inactive),
O=S(O)CO,-0.852% (inactive),
Cc1ccc(C#N)cc1,-0.943% (inactive),
CC/C=C\CCOC(C)=O,4.25% (inactive),
CCCCCOC(=O)CCCCC,-0.438% (inactive),
C[N+](C)(C)CCCCCC[N+](C)(C)C,,inactive
CC(=O)OC/C=C(\C)CC/C=C(\C)CCC=C(C)C,,inactive
O=c1[nH]c(=O)n([C@H]2C[C@H](O)[C@@H](CO)O2)cc1I,3.92% [at 42.5 µM] (inactive),
O=C(CCCN1CCN(c2ccccn2)CC1)c1ccc(F)cc1,1.71% [at 42.5 µM] (inactive),
C[C@H]1C[C@@H](O)CC(C)(C)C1,1.25% (inactive),
COc1ccc2c(c1)CCCC2=O,7.61% [at 42.5 µM] (inactive),
C/C=C(\C)C#N,6.89% (inactive),
CCOC(=O)c1c(C)n(C)c2ccc(O)cc12,5% [at 42.5 µM] (inactive),
CN(C)CCCSc1ccccc1NC(=O)/C=C/c1ccccc1,-22.1% [at 42.5 µM] (inactive),
c1cnc(N2CCN(Cc3ccc4c(c3)OCO4)CC2)nc1,-0.245% [at 42.5 µM] (inactive),
CCN(Cc1ccncc1)C(=O)C(CO)c1ccccc1 (stereo not given),-2.98% [at 42.5 µM] (inactive),
Cn1c(N)c(N=O)c(=O)n(C)c1=O,2.45% (inactive),
